PubChem BioAssay (Tox21)
Inconclusive results are not listed. A number with no mark means an inactive call. Calls of active or inactive are those of the source. The call rests on the fitted dose curve; in most records, active means well fitted cell-killing curve with a large enough effect in the repeat runs; inconclusive means weak or mixed curves, or effect the other way; inactive means flat fitted curve, though single readings scatter.

Assay: Nuclear factor erythroid 2-related factor 2/antioxidant responsive element (Nrf2/ARE) small molecule agonists: qHTS cell viability counter screen in human keratinocytes (AID 1919968); further: nearly all actives have a fitted effect of over 55% in size
Details: KeratinoSens HaCaT ARE cells viability, CellTiter-Fluor, 24 h; series mostly up to 92.4 µM; activity change, negative = cytotoxicity: at the top concentration
From the text: U.S. Tox21 Program National Center for Advancing Translational Sciences [NCATS] Division of Preclinical Innovation [DPI] U.S. Environmental Protection Agency [EPA] National Institutes of Environmental Health Sciences [NIEHS] National Toxicology Program [NTP] U.S. Food and Drug Administration [FDA] Tox21 Assay Overview: Oxidative stress has been implicated in the pathogenesis of a variety of diseases ranging from cancer to neurodegeneration. The antioxidant response element (ARE) signaling pathway plays an important role in the amelioration of oxidative stress. The KeratinoSens (Givaudan, Switzerland) is an in vitro test method which quantifies luciferase induction as a measure of activation of Keap1-Nrf2-antioxidationt/electrophile response element (ARE) dependant pathway in HaCaT human keratinocytes stably transfected with a selectable plasmid. The KeratinoSens assay is a cell-based assay with a reporter cell line to detect potential skin sensitizers by their ability to induce the Nrf2/ARE-response. The activation of the report gene under culture conditions can be detected by ONE-Glo Luciferase Assay System (Promega, Madison, WI). This cell line has been used to screen the Tox21 10K compound library to identify agonists that induce oxidative stress. The cytotoxicity of the Tox21 compound library against the KS-ARE cell line was tested in parallel by measuring the cell viability using CellTiter- Fluor assay system (Promega, Madison, WI) in the same wells.
Tox21 Assay Protocol Summary: HaCaT derived cell line KeratinoSens were dispensed at 1,500 cells/5uL/well in 1536-well white wall/solid bottom plates using a Multidrop Combi (ThermoFisher Scientific, Waltham, MA) dispenser. After the assay plates were incubated at 37 C/5% CO2 for 5 h, 23 nL of compounds dissolved in DMSO, positive controls or DMSO only was transferred to the assay plate by a pintool workstation (Kalypsys, San Diego, CA). The plates were incubated at 37 C/5% CO2 for 23 h, followed by addition of 1uL/well of CellTiter-Fluor reagent into the assay plates using a Flying Reagent Dispenser (Aurora Discovery, San Diego, CA) for cell viability readout that measures cytotoxicity. After 1 h incubation at 37 C/5% CO2 the fluorescence intensity was measured using a ViewLux (PerkinElmer, Shelton, CT) plate reader.
On the % scale 0 is the no-effect control and ±100 the full control effect; potency means the concentration at half of the fitted maximal effect.

| Structure (SMILES) | activity change, negative = cytotoxicity | Potency |
| --- | --- | --- |
| CCCCCCn1c(=O)c2c(ncn2C)n(C)c1=O | -3.88% [at 42.5 µM] |  |
| Cc1cc(=O)[nH]c(=O)[nH]1 | 3.41% |  |
| CCCCCC(=O)OCCc1ccccc1 | 4.04% |  |
| CCCC(C)C=O (stereo not given) | -4.37% |  |
| CNCCC(Oc1ccccc1OC)c1ccccc1 (stereo not given) | 11.1% [at 42.5 µM] |  |
| CNC(=O)c1cc(Oc2ccc(NC(=O)Nc3ccc(Cl)c(C(F)(F)F)c3)cc2)ccn1 |  | 26.6 µM (active) |
| Nc1nc(-c2ccc([N+](=O)[O-])cc2)cs1 | -7.37% |  |
| CCOC(C)=O | 5.77% |  |
| CC1(C)C(=O)N(CO)C(=O)N1CO | -3.13% |  |
| COC(=O)C1=C(C)NC(C)=C(C(=O)OC(C)(C)CN(C)CCC(c2ccccc2)c2ccccc2)C1c1cccc([N+](=O)[O-])c1 (stereo not given) | -0.619% [at 42.5 µM] |  |
| CC=C(Cl)Cl | -0.808% |  |
| CC1=C(C)C(=O)C(CCCCC#CCCCC#CCO)=C(C)C1=O | 1.32% [at 42.5 µM] |  |
| OCCCc1cccnc1 | 4.71% |  |
| ONc1ccccc1 | 2.8% |  |
| C=C(C)C(=O)OCCOCC | -1.46% |  |
| CNC(=O)c1c(I)c(NC(=O)CCCCC(=O)Nc2c(I)c(C(=O)O)c(I)c(C(=O)NC)c2I)c(I)c(C(=O)O)c1I | 2.1% [at 42.5 µM] |  |
| Cc1nc2ccccn2c(=O)c1CCN1CCC(C(=O)c2ccc(F)cc2)CC1 | -1.31% [at 42.5 µM] |  |
| Nc1ccc(Oc2cccc(Oc3ccc(N)cc3)c2)cc1 | -1.87% |  |
| Cc1cc(C(C)(C)C)c(O)c(C)c1Cn1c(=O)n(Cc2c(C)cc(C(C)(C)C)c(O)c2C)c(=O)n(Cc2c(C)cc(C(C)(C)C)c(O)c2C)c1=O | -12.1% |  |
| C/C=C(\C)C(=O)OCC/C=C\CC | -4.88% |  |

| Structure (SMILES) | activity change, negative = cytotoxicity | Potency |
| --- | --- | --- |
| NS(=O)(=O)c1cc2c(cc1Cl)CN(C1CCCCC1)C2=O | -6% [at 42.5 µM] |  |
| CC/C=C\CC/C=C/C(OCC)OCC | 8.4% |  |
| O=C1c2cccc(O)c2C(=O)c2c(O)cc(CO)cc21 | -8.46% |  |
| CCC(=O)Nc1ccc(O)cc1 | 2.66% [at 42.5 µM] |  |
| Nc1ccc(S(=O)(=O)O)c(N)c1 | 1.17% |  |
| CCOC(=O)[C@H](CCc1ccccc1)N[C@@H](C)C(=O)N1CCC[C@H]1C(=O)O | -14.4% [at 42.5 µM] |  |
| CCOC(=O)c1ccc(I)cc1 | -0.705% |  |
| CCC1C(=O)OCC1Cc1cncn1C (stereo not given) | 2% [at 42.5 µM] |  |
| C=CC(C)(C)O | -3.97% |  |
| CCCCCOC(=O)CCCC | 1.18% |  |
| O=c1[nH]cnc2nc[nH]c12 | -1.74% [at 42.5 µM] |  |
| O=CN1CCCCC1 | 3% |  |
| C[C@H]1O[C@H](O[C@H]2[C@H](O)[C@@H](O)[C@@H](O[C@H]3[C@H](O)[C@@H](O)[C@H](O)O[C@@H]3CO)O[C@@H]2CO)[C@H](O)[C@@H](O)[C@@H]1N[C@H]1C=C(CO)[C@@H](O)[C@H](O)[C@H]1O | 1.04% [at 42.5 µM] |  |
| CC(C)COC(=O)c1ccccc1 | -2.67% |  |
| ClC1=C(Cl)C1(Cl)Cl | -0.0237% |  |
| O=C1c2ccccc2C(=O)c2cc(O)ccc21 | -19.7% |  |
| O=[N+]([O-])c1ccc(CO)cc1 | -7.96% |  |
| CC(C)C(=O)OCc1ccccc1 | 4.26% |  |
| O=C(OCCCCCOC(=O)c1ccccc1)c1ccccc1 | 2.07% |  |
| CC(=O)C=O | -0.525% |  |
